Measurements: article PMC9838217, “Structure of SALL4 zinc finger domain reveals link between AT-rich DNA binding and Okihiro syndrome”
Substitutions are numbered along the chain they refer to.

What follows are sequences tested against T1, SALL4 ZFC4 WT (HT-SELEX) (Mus musculus, UniProt Q8BX22 870-940) (assay: HT-SELEX; high values mean tight binding). Details: protein: recombinant; vector His6-GST; dsDNA, one strand shown.
T1 sequence: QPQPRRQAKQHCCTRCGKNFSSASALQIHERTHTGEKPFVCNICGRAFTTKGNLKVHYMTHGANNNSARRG
Method in brief: (§1)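 In triplicate selections of up to 6 cycles, purified recombinant mouse SALL4 zinc finger cluster 4 (residues 870–940, 1 µg) was incubated 10 min at room temperature with library DNA (1.5 µg, then 200 ng) in 100 µl of 10 mM Tris–HCl pH 7.5, 50 mM NaCl, poly(dI-dC) and DTT, and complexes were captured on Ni2+ beads, washed and PCR-amplified. Sequencing was done on MiSeq with scanning for 6-mers. The binding signal is each canonical k-mer's read fraction, reported as fold change against the initial random library.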

Sequence | binding signal [fold-change vs cycle 0]
CCACTC | 0.468 ± 0.0131
ATTCGA | 1.07 ± 0.0464
TTACAA | 2.01 ± 0.0785
TAGCAA | 1.14 ± 0.0337
CCTAAC | 0.883 ± 0.0279
GAGTCC | 0.481 ± 0.0188
CATATA | 2.3 ± 0.215
GGCAAA | 0.399 ± 0.0111
CGCTTA | 0.535 ± 0.019
ATCATA | 2.91 ± 0.29
CCTCTC | 0.497 ± 0.0203
AAGAGA | 1.45 ± 0.0335
AGCTGG | 0.346 ± 0.0084
GACAGA | 0.725 ± 0.0509
AGTAGG | 0.864 ± 0.0537
AAGTAA | 2.17 ± 0.0689
TACTAA | 2.076 ± 0.0175
TATAAA | 3.97 ± 0.451
CTCAGC | 0.369 ± 0.0266
ACTTAA | 1.95 ± 0.0715

Sequence | binding signal [fold-change vs cycle 0]
ATGAAG | 1.56 ± 0.0293
AAGTAG | 1.32 ± 0.0481
AACCGT | 0.674 ± 0.0289
CAGAAG | 0.787 ± 0.03
GACTTA | 1.27 ± 0.0397
GACACA | 0.629 ± 0.04
ATACAG | 1.33 ± 0.0931
CTCTAC | 0.799 ± 0.0191
CGTTAA | 1.13 ± 0.0737
ACAGAC | 0.687 ± 0.0257
AATCTG | 1.22 ± 0.0563
ATACAT | 2.32 ± 0.0956
GATCCC | 0.519 ± 0.025
CAGACC | 0.367 ± 0.0114
ATTCTA | 2.06 ± 0.0756
GCAGAA | 0.567 ± 0.022
TACAAA | 1.84 ± 0.0971
AAATAC | 1.75 ± 0.12
ACATTA | 2.1 ± 0.0777
CCGGTA | 0.345 ± 0.0119

These sequences were tested against T2, SALL4 ZFC4 R900W (HT-SELEX) (Mus musculus, UniProt Q8BX22 870-940, R900W) (assay: HT-SELEX; high values mean tight binding). Details: protein: recombinant; vector His6-GST; dsDNA, one strand shown.
T2 sequence: T1 sequence with R31W
Method in brief: as §1

Sequence | binding signal [fold-change vs cycle 0]
CCACTC | 0.5154 ± 0.00212
ATTCGA | 1.15 ± 0.0515
TTACAA | 2.03 ± 0.0849
TAGCAA | 1.17 ± 0.0822
CCTAAC | 0.976 ± 0.0147
GAGTCC | 0.549 ± 0.0274
CATATA | 1.91 ± 0.115
GGCAAA | 0.457 ± 0.0213
CGCTTA | 0.58 ± 0.0258
ATCATA | 2.08 ± 0.118
CCTCTC | 0.586 ± 0.028
AAGAGA | 1.67 ± 0.0544
AGCTGG | 0.411 ± 0.0182
GACAGA | 0.826 ± 0.0442
AGTAGG | 0.972 ± 0.0557
AAGTAA | 2.26 ± 0.152
TACTAA | 2.12 ± 0.0758
TATAAA | 2.53 ± 0.209
CTCAGC | 0.414 ± 0.0118
ACTTAA | 2.12 ± 0.103
